Results: the supplement of paper PMC10849652
Of roughly 8,800 targets only a part is listed; those with a hit were picked by preference. About 0.5% of all pairs of compound and target were hits.

How the values were obtained:
Experiment in all cases: log2 fold change, soluble protein after heating vs DMSO (PISA); higher = thermal stabilisation; K562 lysate, 10 uM; active = over 0.2 and 3.5 SD of the protein, either way, in both replicates (recomputed)
ibrutinib = compound: C=CC(=O)N1CCC[C@@H](n2nc(-c3ccc(Oc4ccccc4)cc3)c3c(N)ncnc32)C1 [ibrutinib]
Procedure, shortened: (§1)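 Dounce homogenisation of K562 pellets in PBS pH 7.4 with 1 mM MgCl2 produced a crude extract, used at 1 mg/mL protein. Exposure to 10 μM compound lasted 30 min, and aliquots were then heated for 3 min across 48°C-58°C, pooled and brought to 0.5% NP-40 at 4°C. The supernatant after 21,000xg for 90 min was quantified by TMTpro 16plex LC-MS/MS with channel sums equalised. Duplicate values are given as log-two fold change in thermal stability relative to solvent controls.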

ralimetinib = compound: CC(C)(C)Cn1c(N)nc2ccc(-c3[nH]c(C(C)(C)C)nc3-c3ccc(F)cc3)nc21 [ralimetinib]
Procedure, shortened: as §1

[1] = compound: CC(C)(O)CC(=O)NCCn1ccc2ncnc(Nc3ccc(Oc4cccc(C(F)(F)F)c4)c(Cl)c3)c21
Procedure, shortened: as §1

[2] = compound: CC(C)C1=C2N=C(C=C(N2N=C1)NCC3=CC=CC=C3)NCCCCCCN
Procedure, shortened: as §1

[3] = compound: CC1=C(C(CC(=O)N1)C2=CC=C(C=C2)C(F)(F)F)C(=O)NC3=C(C=C4C(=C3)C=NN4)F
Procedure, shortened: as §1

[4] = compound: CC1=C(C2=C(C=C1)C(=O)C3=CC=CC=C3N2CCCN)C
Procedure, shortened: as §1

[5] = compound: CC1=C(C=C(C=C1)NC(=O)C2=CC(=CC=C2)C(C)(C)C#N)NC3=CC4=C(C=C3)N=CN(C4=O)C
Procedure, shortened: as §1

[6] = compound: CC1=C(C=C(C=C1)NC(=O)C2=CC(=CC=C2)N(C)C)NC(=O)C3=CC=C(C=C3)O
Procedure, shortened: as §1

[7] = compound: CC(=O)c1cnc2ccc(-c3cc(Cl)c(O)c(Cl)c3)nc2c1N[C@H]1CC[C@H](CN(C)C)CC1
Procedure, shortened: as §1

[8] = compound: CC1=CC=C(C=C1)SC2=C3C=C(SC3=CN=C2)C(=O)N
Procedure, shortened: as §1

Measured: log2 fold change

PYGO2 (UniProt Q9BRQ0)
Sequence of UniProt Q9BRQ0 (Q9BRQ0 whole entry, looked up): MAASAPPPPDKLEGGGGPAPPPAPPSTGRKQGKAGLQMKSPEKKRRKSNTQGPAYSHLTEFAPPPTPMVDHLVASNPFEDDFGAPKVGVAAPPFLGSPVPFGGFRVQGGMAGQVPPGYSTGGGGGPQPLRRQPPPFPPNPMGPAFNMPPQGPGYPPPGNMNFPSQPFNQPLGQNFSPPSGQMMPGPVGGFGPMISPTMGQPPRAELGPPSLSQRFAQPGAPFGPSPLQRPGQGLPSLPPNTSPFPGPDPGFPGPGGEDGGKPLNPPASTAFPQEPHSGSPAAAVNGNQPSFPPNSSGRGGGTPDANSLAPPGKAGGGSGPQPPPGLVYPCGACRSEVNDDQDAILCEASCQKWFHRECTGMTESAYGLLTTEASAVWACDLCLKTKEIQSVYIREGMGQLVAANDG
inactive: ibrutinib 0.064 | ralimetinib 0.151 | [1] -0.122 | [2] -0.001 | [3] 0.005 | [4] 0.044 | [5] 0.011 | [6] -0.061

PDE4DIP (UniProt E9PS60)
inactive: [2] 0.037 | [3] -0.113 | [4] 0.076 | [5] 0.234

PICALM (UniProt H0YCY1)
inactive: [2] -0.155

PIK3CG (UniProt P48736)
Sequence of UniProt P48736 (P48736 whole entry, looked up): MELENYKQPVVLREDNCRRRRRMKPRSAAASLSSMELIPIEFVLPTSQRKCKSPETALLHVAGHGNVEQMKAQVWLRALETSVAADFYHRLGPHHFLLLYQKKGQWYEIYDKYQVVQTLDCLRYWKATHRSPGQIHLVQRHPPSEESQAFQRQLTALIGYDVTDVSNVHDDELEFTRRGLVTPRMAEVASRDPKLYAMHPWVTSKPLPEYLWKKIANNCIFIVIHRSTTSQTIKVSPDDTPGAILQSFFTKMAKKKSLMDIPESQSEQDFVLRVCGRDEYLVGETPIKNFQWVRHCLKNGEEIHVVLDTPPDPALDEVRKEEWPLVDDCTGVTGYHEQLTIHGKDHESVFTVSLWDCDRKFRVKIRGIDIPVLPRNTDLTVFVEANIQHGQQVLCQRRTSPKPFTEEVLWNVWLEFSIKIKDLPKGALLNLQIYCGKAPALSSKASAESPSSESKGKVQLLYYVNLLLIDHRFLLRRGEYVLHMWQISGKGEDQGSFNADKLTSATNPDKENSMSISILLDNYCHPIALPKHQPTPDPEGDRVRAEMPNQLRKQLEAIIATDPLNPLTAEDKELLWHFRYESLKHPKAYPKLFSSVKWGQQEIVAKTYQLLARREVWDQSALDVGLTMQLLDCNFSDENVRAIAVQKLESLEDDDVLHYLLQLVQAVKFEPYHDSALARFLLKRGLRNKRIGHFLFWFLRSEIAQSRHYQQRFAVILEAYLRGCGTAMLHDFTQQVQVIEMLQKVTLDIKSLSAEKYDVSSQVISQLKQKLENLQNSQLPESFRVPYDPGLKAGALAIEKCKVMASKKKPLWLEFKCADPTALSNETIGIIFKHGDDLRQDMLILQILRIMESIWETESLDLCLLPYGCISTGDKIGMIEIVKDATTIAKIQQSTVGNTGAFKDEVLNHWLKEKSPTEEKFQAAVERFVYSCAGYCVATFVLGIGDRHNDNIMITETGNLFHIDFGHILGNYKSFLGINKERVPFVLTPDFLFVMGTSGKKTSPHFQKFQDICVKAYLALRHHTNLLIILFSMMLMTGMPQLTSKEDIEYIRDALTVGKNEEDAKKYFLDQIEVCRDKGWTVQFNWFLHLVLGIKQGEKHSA
inactive: ibrutinib -0.017 | ralimetinib 0.02 | [1] -0.047 | [2] -0.027 | [3] -0.054 | [4] -0.071 | [5] -0.025 | [6] 0.01

PPM1H (UniProt Q9ULR3)
Sequence of UniProt Q9ULR3 (Q9ULR3 whole entry, looked up): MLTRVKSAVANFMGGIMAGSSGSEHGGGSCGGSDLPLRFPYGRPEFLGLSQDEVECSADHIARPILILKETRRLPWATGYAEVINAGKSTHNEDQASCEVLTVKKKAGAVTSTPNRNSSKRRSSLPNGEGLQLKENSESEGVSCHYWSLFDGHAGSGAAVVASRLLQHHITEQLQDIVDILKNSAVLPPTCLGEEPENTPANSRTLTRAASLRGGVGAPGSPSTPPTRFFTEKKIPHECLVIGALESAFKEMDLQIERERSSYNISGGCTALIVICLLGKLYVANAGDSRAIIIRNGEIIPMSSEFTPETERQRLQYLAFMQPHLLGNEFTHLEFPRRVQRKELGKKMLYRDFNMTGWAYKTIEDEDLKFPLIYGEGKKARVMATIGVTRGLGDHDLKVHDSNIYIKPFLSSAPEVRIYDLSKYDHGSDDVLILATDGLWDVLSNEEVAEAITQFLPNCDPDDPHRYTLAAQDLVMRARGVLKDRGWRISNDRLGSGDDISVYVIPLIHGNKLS
inactive: ibrutinib 0.058 | [7] -0.032 | ralimetinib -0.008 | [1] -0.035 | [2] 0.019 | [4] -0.028 | [5] 0.048 | [6] -0.007 | [8] 0.02
